The values below come from PMC4336329 (PLoS ONE, 2015).

The campaign covered roughly 310,000 compounds. About 14,000 (4.5%) showed an effect of 50% or more. Effects have a minus sign here. The full list was thinned out, with strong results kept by preference.
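Further: peak tail current of the secondary pulse compared with the same well before compound.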

Chain of human ether-à-go-go-related gene (hERG) potassium channel (Q12809 whole entry, looked up): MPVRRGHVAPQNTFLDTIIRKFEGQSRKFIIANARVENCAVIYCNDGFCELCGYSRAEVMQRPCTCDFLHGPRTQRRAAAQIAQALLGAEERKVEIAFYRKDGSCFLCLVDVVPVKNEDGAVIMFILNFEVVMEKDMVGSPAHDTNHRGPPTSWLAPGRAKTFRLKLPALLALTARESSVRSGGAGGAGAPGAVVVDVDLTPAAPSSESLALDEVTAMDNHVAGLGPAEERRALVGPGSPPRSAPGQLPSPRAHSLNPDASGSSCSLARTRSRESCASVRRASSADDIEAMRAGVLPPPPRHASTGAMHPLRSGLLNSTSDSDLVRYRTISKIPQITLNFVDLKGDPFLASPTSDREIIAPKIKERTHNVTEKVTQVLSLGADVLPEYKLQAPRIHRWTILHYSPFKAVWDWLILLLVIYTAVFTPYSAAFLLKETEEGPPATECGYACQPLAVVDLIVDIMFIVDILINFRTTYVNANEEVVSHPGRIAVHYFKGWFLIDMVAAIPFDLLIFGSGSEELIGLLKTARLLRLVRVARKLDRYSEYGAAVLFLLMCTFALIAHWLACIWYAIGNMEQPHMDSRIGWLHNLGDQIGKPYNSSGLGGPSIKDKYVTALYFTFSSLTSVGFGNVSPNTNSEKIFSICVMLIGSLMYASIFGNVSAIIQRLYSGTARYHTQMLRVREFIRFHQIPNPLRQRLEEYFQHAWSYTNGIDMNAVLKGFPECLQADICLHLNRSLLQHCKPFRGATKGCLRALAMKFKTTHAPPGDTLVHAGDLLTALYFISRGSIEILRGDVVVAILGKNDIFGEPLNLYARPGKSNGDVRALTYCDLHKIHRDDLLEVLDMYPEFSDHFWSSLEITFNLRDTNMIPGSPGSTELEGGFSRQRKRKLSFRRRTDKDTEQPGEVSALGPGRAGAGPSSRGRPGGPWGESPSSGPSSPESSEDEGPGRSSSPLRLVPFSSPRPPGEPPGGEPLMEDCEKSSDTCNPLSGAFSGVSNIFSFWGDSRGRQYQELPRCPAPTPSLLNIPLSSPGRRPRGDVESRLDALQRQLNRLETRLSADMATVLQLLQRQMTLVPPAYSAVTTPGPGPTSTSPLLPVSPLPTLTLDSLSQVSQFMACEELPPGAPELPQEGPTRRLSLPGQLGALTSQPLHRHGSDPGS

This assay concerns the target human ether-à-go-go-related gene (hERG) potassium channel (human, UniProt Q12809). Description: primary screen, population patch clamp on CHO cells stably expressing hERG; higher = less effect of the substance.
With `CC1(C)Cc2c(C#N)c(NCCN3CCOCC3)nc(-c3ccco3)c2CO1`, the “hERG current change (%, negative = inhibition) at 10uM” value is -6.23%.
As to `O=C(CCCSc1nc2ccccc2c(=O)[nH]1)c1ccc(F)cc1`, the “hERG current change (%, negative = inhibition) at 10uM” value is 3.3%.
Consider `Cc1ccc(CN2CCN(CC(=O)N/N=C/c3ccccc3F)CC2)cc1`, for which the “hERG current change (%, negative = inhibition) at 10uM” value is -66.4%.
Consider `COc1ccc(OC)c(Nc2nc(C)nc3c2oc2ccccc23)c1`, for which the “hERG current change (%, negative = inhibition) at 10uM” value was 5.02%.
Consider `O=S(=O)(c1ccccc1)N1CCN(C2CCN(Cc3ccccc3)CC2)CC1`, for which the “hERG current change (%, negative = inhibition) at 10uM” value is -64%.
To `O=[N+]([O-])c1ccc(N2CCC(=NOCc3ccc(Cl)cc3)CC2)cc1` belongs -54.5%; to `CCCC(=O)Nc1cc(Cl)ccc1N1CCN(C(=O)CC)CC1`, -33.1%.
For `COc1ccc(Cn2c(=O)c3[nH]cnc3n(-c3ccccc3C)c2=O)cc1`, the “hERG current change (%, negative = inhibition) at 10uM” value was 7.7%.
Take `O=c1c2ccccc2nc(/C=C/c2ccc(Br)cc2)n1CCCO`: the “hERG current change (%, negative = inhibition) at 10uM” value is on record as 0.999%.
On to `O=C(CN1CCN(Cc2ccccc2)CC1)Nc1ccc(Cl)cn1`, for which the “hERG current change (%, negative = inhibition) at 10uM” value was -74.5%.
For `Cn1c(=O)cc(OCCCC(=O)NCCN2CCN(c3ccccc3F)CC2)c2ccccc21`, the “hERG current change (%, negative = inhibition) at 10uM” value is recorded as -7.18%.
To `CCOC(=O)c1c(C)[nH]c(C)c1S(=O)(=O)NC(CC)CN1CCOCC1` (stereo not drawn) belongs 7.32%; to `COc1ccc(C(=O)N2CCCC(c3nc(-c4ccc(C)o4)no3)C2)cc1OC` (stereo not drawn), -8.29%.
`CCc1cc(C(=O)Nc2cc(Cl)ccc2N2CCN(C)CC2)sc1C`: the “hERG current change (%, negative = inhibition) at 10uM” value is listed as 3.43%.
As to `COc1ccccc1CN1CCCC(CNC(=O)c2cccc3ccccc23)C1` (stereo not drawn), the “hERG current change (%, negative = inhibition) at 10uM” value was -47.8%.
In the case of `CCN(CC)CCCNC(=O)c1cc(-c2cccc(Cl)c2)on1`, the “hERG current change (%, negative = inhibition) at 10uM” value is listed as -60.7%.
The figure for `O=S(=O)(c1ccccc1)N1CCC(n2cnc3ccccc32)CC1` is -64%; for `O=C(CCn1nnc2ccccc21)Nc1nnc(-c2ccccc2F)s1` it is 3.13%; for `COc1ccc(N2CCN(c3nc4c(c(=O)[nH]c(=O)n4C)n3Cc3cccc(C)c3)CC2)cc1` it is -14.2%.
The figure for `COc1cccc(NC(=S)N(C)C2CCN(C)CC2)c1` is 11%; for `CCNC(=O)CSc1nc(-c2ccc(F)cc2)cs1` it is 21.2%; for `CCCn1c(SCC(=O)N2CCN(c3ccc(OC)cc3)CC2)nc2c1c(=O)n(C)c(=O)n2C` it is -36%.
The figure for `CN(C)S(=O)(=O)c1ccc(Cl)c(NC(=O)COC(=O)C2CCCO2)c1` (stereo not drawn) is 5.01%; for `CC(C)Oc1cccc(C(=O)NC(=S)Nc2cccc(NC(=O)c3ccccc3Cl)c2)c1` it is -11.9%.
Regarding `COc1cccc(N2CC(NC(=O)c3cccc4ccccc34)CC2=O)c1` (stereo not drawn), the “hERG current change (%, negative = inhibition) at 10uM” value was -6.44%.
Regarding `Cc1ccccc1N1CCN(c2ncnc3scc(-c4cccs4)c23)CC1`, the “hERG current change (%, negative = inhibition) at 10uM” value came to -1.45%.
As for `N#C/C(=C\c1c(N2CCCCC2)nc2ccccn2c1=O)S(=O)(=O)c1ccccc1`, the “hERG current change (%, negative = inhibition) at 10uM” value is recorded as -40.7%.
On to `Cc1cn(C2C=CC(CO)O2)c(=O)[nH]c1=O` (stereo not drawn), for which the “hERG current change (%, negative = inhibition) at 10uM” value worked out at 4.79%.
Regarding `CC1CCc2cc(F)ccc2N1C(=O)C1(C)CC1(Cl)Cl` (stereo not drawn), the “hERG current change (%, negative = inhibition) at 10uM” value is 4.51%.
Consider `Cc1cccc(-n2ncc3c(NCc4ccccc4)ncnc32)c1`, for which the “hERG current change (%, negative = inhibition) at 10uM” value is 12%.
As to `O=C(CCCn1c(=O)c2cccn2c2cccnc21)NCc1cccc(Br)c1`, the “hERG current change (%, negative = inhibition) at 10uM” value worked out at -13.8%.
As for `CCOC(=O)CNC(=O)CSc1nnc(-c2ccc(OC)cc2)n1CC`, the “hERG current change (%, negative = inhibition) at 10uM” value is on record as 10.5%.
As for `O=C1NC(=O)N(c2ccccc2)C1=O`, the “hERG current change (%, negative = inhibition) at 10uM” value was found to be 19.9%.
In the case of `Cc1cccc(CC(=O)Nc2c3c(nn2-c2cccc(Cl)c2)CS(=O)C3)c1` (stereo not drawn), the “hERG current change (%, negative = inhibition) at 10uM” value is 6.32%.
As to `COc1ccc(/C=N/Nc2nnc(C)n2N)cc1OC(C)=O.Cl`, the “hERG current change (%, negative = inhibition) at 10uM” value was 14.3%.
For the compound `COC(=O)c1cccc(NC(=O)c2ccco2)c1`, the “hERG current change (%, negative = inhibition) at 10uM” value is 4.02%.
As for `COc1ccnc(CN(C)C(=O)C2CCC(=O)N(CCN(C)C)C2)c1` (stereo not drawn), the “hERG current change (%, negative = inhibition) at 10uM” value is recorded as 17.5%.
Regarding `O=C(O)c1nn(-c2cccc(Cl)c2)c(=O)cc1O`, the “hERG current change (%, negative = inhibition) at 10uM” value was found to be 4.44%.
`Cn1c(CCN2CCCCCC2)nc2cc(NC(=O)Nc3ccccc3)ccc21`: the “hERG current change (%, negative = inhibition) at 10uM” value is listed as -35.7%.
Take `NC1=NC(=O)C(Cc2ccccc2)S1` (stereo not drawn): the “hERG current change (%, negative = inhibition) at 10uM” value was 2.01%.
To `O=C(Nc1ccc2c(c1)OCO2)C1CCN(C(=O)c2ccc(Cl)cc2)CC1` belongs -73.5%.
For `Cc1nn(-c2ccccn2)c2c1-c1nc(N)ncc1CC2`, the “hERG current change (%, negative = inhibition) at 10uM” value is recorded as 5.03%.
